From PubChem BioAssay
Rows were chosen to be rich in hits. Some 0.97% of all compounds tested hit in one or more screens of this group.
AGP1-GFP MLPCN = alters AGP1-GFP fluorescence in TOR pathway yeast screen; S. cerevisiae AGP1-GFP multiplex flow cytometry, 3 h; GFP as percent of DMSO wells; GFP response vs DMSO, % at 10 µM; hit rate 0.02% among 320,000;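 active = GFP response relative to DMSO above a set limit, near screen average plus 3 SD, cut at about 150% in these data; inconclusive = fewer than 70 cells counted for the yeast strain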;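 note: median GFP channel fluorescence of the gated AGP1 strain per well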
GASC-1 inh = blocks human GASC-1 demethylase activity; Q9H3R0; GST-JMJD2C(1-420) H3K9me3 demethylation, DELFIA europium; inhibition, % at 2.35 µM; hit rate 0.069% among 330,000; AID 2099;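 active = more than half of a compound's replicate wells show inhibition beyond 50%, single wells judged on their own value; inconclusive = some, but no more than half, of replicates pass 50% inhibition; inactive = no replicate passes 50% inhibition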;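 note: signal counts dimethyl H3K9 product captured on neutravidin plate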
Target sequence (Q9H3R0 1-420 limits assumed): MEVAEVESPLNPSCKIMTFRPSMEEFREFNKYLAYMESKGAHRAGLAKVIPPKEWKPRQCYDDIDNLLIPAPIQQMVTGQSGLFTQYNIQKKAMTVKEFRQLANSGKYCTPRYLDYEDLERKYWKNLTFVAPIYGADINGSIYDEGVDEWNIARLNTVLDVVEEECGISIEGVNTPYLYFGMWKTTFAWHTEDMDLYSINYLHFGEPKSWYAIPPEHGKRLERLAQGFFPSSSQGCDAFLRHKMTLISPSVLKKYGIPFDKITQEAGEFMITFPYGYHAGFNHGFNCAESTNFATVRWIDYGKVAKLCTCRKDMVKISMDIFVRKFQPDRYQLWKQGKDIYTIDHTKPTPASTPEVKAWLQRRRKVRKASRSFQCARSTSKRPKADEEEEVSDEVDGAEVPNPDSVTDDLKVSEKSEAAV
MEP2 TOR yeast = modulators of TOR pathway MEP2-GFP in S. cerevisiae; S. cerevisiae MEP2-GFP strain, flow cytometry GFP, 3 h; 100% = DMSO control level; GFP response vs DMSO, % at 10 µM; hit rate 0.51% among 330,000; AID 2016;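 active = GFP response versus DMSO above a set limit, roughly screen mean plus 3 SD, cut at about 180% in these data; inconclusive = fewer than 70 cells counted for a yeast strain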;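 note: median GFP fluorescence of the barcode-gated MEP2-GFP cells per well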
LAP4 TOR yeast = modulators of TOR pathway LAP4-GFP in S. cerevisiae. hit rate 0.34% among 320,000. AID 2023. S. cerevisiae LAP4-GFP multiplex, flow cytometry GFP, 3 h; median GFP as percent of DMSO wells. GFP response vs DMSO, % at 10 µM;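 active = GFP response vs DMSO above a set limit, about the screen mean plus 3 SD, cut at about 150% in these data; inconclusive = under 70 cell events counted for the yeast strain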
CIT2 TOR yeast = alters CIT2-GFP fluorescence in TOR pathway yeast screen; GFP response vs DMSO, % at 10 µM; hit rate 0.065% among 320,000; S. cerevisiae CIT2-GFP strain, flow cytometry, 3 h; 100 means same as DMSO wells;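 active = GFP response relative to DMSO above a set limit, near the screen mean plus 3 SD, cut at about 150% in these data; inconclusive = Fewer than 70 cells measured for a yeast strain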;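 note: ratio of well median GFP fluorescence to mean of DMSO wells on the plate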
RPL19A TOR yeast = alters RPL19A-GFP fluorescence in TOR pathway yeast screen; S. cerevisiae RPL19A-GFP strain, flow cytometry, 3 h; hits give low values; percent response vs DMSO, % at 10 µM; hit rate 0.3% among 330,000; AID 2025;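 active = percent response vs DMSO below 50%; inconclusive = fewer than 70 events counted for the yeast strain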;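 note: median channel GFP fluorescence of the barcoded RPL19A-GFP strain; lower means less RPL19A-GFP as with rapamycin TOR inhibition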
Large screens that a line does not name were inactive; [ ] = dose if it differs, or a comment.

O=C1/C(=C/c2ccc(N3CCCC3)cc2)NC(=S)N1C1CC1	AGP1-GFP MLPCN inconclusive, MEP2 TOR yeast 329.0[may fluoresce violet], CIT2 TOR yeast inconclusive, RPL19A TOR yeast 42.1[may fluoresce violet] (no result: GASC-1 inh)
CCOC(=O)C(C)N1C(=O)S/C(=C\c2ccc(-c3ccccc3C(=O)O)o2)C1=O (centres undefined)	none
O=C(COC(=O)c1cccc(S(=O)(=O)N2CCOCC2)c1)c1ccccc1	MEP2 TOR yeast 308.1[may fluoresce violet], CIT2 TOR yeast inconclusive
CC(=O)Nc1cccc(NS(=O)(=O)c2c(C)noc2C)c1	none
O=C1/C(=C/C=C/c2ccccc2)Oc2c1ccc(O)c2CN1CCN(CCO)CC1	none
Cc1ccc(OCCn2c(=O)n(C)c3ccccc32)cc1	none
CC(=O)Nc1cc(C(=O)CSc2nnc(C3CC3)n2C2CC2)ccc1O	none
CC1(C)CC(=O)C2=C(C1)OC1=C(C(=O)CC(C)(C)C1)C2c1ccc(O)cc1O	LAP4 TOR yeast 178
COc1ccc(-n2nc(C(=O)NCC(=O)N3CCCC3)c3ccccc3c2=O)cc1Cl	AGP1-GFP MLPCN inconclusive, MEP2 TOR yeast 270[may fluoresce violet], CIT2 TOR yeast inconclusive
CN(C)/C=C/C(=O)c1cnc(-c2ccc(Cl)cc2)s1	none
O=C(C1CC1)N1CCc2cc(Br)cc(S(=O)(=O)NCc3ccccn3)c21	AGP1-GFP MLPCN inconclusive, MEP2 TOR yeast 202.0[may fluoresce violet], CIT2 TOR yeast inconclusive, RPL19A TOR yeast 42.3[may fluoresce violet]
CCCCC(=O)Nc1nnc(SCC(=O)N2CCN(c3ccccc3OC)CC2)s1	AGP1-GFP MLPCN inconclusive, MEP2 TOR yeast 218.7[may fluoresce violet], CIT2 TOR yeast inconclusive, RPL19A TOR yeast 23.4[may fluoresce violet]
O=C(Nc1cccc(N=Cc2cc(Cl)cc(Br)c2O)c1)c1ccco1	none
Cn1c(=O)cc(SCC(=O)NCC2COc3ccccc3O2)c2ccccc21 (centres undefined)	MEP2 TOR yeast 397[may fluoresce violet], CIT2 TOR yeast inconclusive
COc1ccc(-c2cn[nH]c2C)cc1OC	none
CC1=NN(c2ccccc2)C(=O)/C1=C/C=C/C=C/N(C)C	AGP1-GFP MLPCN inconclusive, MEP2 TOR yeast 315.9[may fluoresce violet], CIT2 TOR yeast inconclusive, RPL19A TOR yeast 38.8[may fluoresce violet]
C=CCn1c(=O)c2c(nc3n2CC(C)CN3CCc2ccccc2)n(C)c1=O (centres undefined)	none
O/N=C\c1cnc(N2CCN(c3ccccc3)CC2)s1	none
Cc1noc(C)c1S(=O)(=O)Nc1ccc(C#N)cc1	CIT2 TOR yeast 156[may fluoresce green]
CCCC(c1nnnn1CC(=O)OCC)N(Cc1cc2c(C)cc(C)cc2[nH]c1=O)C1CCCC1 (centres undefined)	MEP2 TOR yeast 180.9[may fluoresce violet], CIT2 TOR yeast inconclusive
Cc1ccc(-c2onc3ccc(C4(C)OCCO4)cc23)cc1	AGP1-GFP MLPCN inconclusive, MEP2 TOR yeast 216.6[may fluoresce violet], CIT2 TOR yeast inconclusive, RPL19A TOR yeast 45.9[may fluoresce violet]
O=C(CS(=O)(=O)c1ccccc1)c1cc2cc(F)ccc2oc1=O	none
O=C(O)CCCC[C@@H]1SC[C@@H]2NC(=O)N[C@@H]21	GASC-1 inh 96
O=S(=O)(NC1=NCCCCC1)c1ccc2sc(NS(=O)(=O)c3ccc4ccccc4c3)nc2c1	MEP2 TOR yeast 243[may fluoresce violet], CIT2 TOR yeast inconclusive, RPL19A TOR yeast 41[may fluoresce violet]
Cc1c(C(=O)N2CCN(c3ncccn3)CC2)oc2ccc(Cl)cc12	none
Cc1cccc(N2CC(C(=O)Nc3ccc(S(=O)(=O)N4CCCCC4)cc3)CC2=O)c1C (centres undefined)	none
O=C(NC1CCSc2ccccc21)c1ccc(F)c(S(=O)(=O)N2CCOCC2)c1 (centres undefined)	none
Cc1[nH]c(C)c(S(=O)(=O)N2CCN(c3cccc(Cl)c3)CC2)c1C(=O)N1CCCC1	none
CCCS/C(N)=N/N=C/c1cc(C)ccc1O	MEP2 TOR yeast 233.9[may fluoresce violet], CIT2 TOR yeast inconclusive (no result: AGP1-GFP MLPCN)
Cc1ccc(NC(=O)CN(C)S(=O)(=O)c2cccs2)c(Br)c1	AGP1-GFP MLPCN inconclusive, MEP2 TOR yeast 211[may fluoresce violet], CIT2 TOR yeast inconclusive, RPL19A TOR yeast 23[may fluoresce violet]
COc1ccc(Nc2ncnc3c2cnn3-c2ccccc2)cc1OC	none
Cc1ccc(NC(=O)c2ccc([N+](=O)[O-])o2)cc1C	LAP4 TOR yeast 200
O=C1C2C3C=CC(C4CC34)C2C(=O)N1/N=C/c1ccc([N+](=O)[O-])o1 (centres undefined)	LAP4 TOR yeast 158
COC(=O)C1CCN(C(=O)COC(=O)CCc2nc3ccccc3c(=O)[nH]2)CC1	MEP2 TOR yeast 199
Cn1cnnc1SCC(=O)N1CCc2ccccc21	none
COC(=O)c1c(NC(=O)c2cccs2)sc2c1CCC(C)C2 (centres undefined)	MEP2 TOR yeast 222.6[may fluoresce violet], CIT2 TOR yeast inconclusive (no result: AGP1-GFP MLPCN)
O=C(NCC1CCCO1)C1CCCN(S(=O)(=O)c2ccc(Br)cc2)C1 (centres undefined)	none
CN1C(=O)/C(=C/c2ccc(-c3ccccc3[N+](=O)[O-])o2)SC1=Nc1ccc(Cl)c(C(=O)O)c1	AGP1-GFP MLPCN inconclusive, CIT2 TOR yeast inconclusive, RPL19A TOR yeast 41[may fluoresce violet]
CC(C)(C)c1ccc(C(=O)N2CCN(C(=O)C3CCCCC3)CC2)cc1	CIT2 TOR yeast 152[may fluoresce green]
CN1c2ccsc2/C(=N/Nc2ccc(F)cc2)CS1(=O)=O	LAP4 TOR yeast 151
CCOC(=O)C1=C(COC(=O)C2(C)CC2(Cl)Cl)NC(=O)NC1c1ccccc1 (centres undefined)	none
O=C(Cn1cc(C(F)(F)F)cc(Cl)c1=O)NC1CCS(=O)(=O)C1 (centres undefined)	none
COC(=O)Cc1n[nH]c(=O)c2ccccc12	AGP1-GFP MLPCN inconclusive, MEP2 TOR yeast 299[may fluoresce violet], CIT2 TOR yeast inconclusive
CCOC(=O)C1CCCN(C(=O)c2cccc(NC(=O)C(CC)CC)c2)C1 (centres undefined)	none
Cc1ccc(C(=O)CN2CCN(c3ccccn3)CC2)c(C)c1	none (no result: AGP1-GFP MLPCN, MEP2 TOR yeast, LAP4 TOR yeast, CIT2 TOR yeast, RPL19A TOR yeast)
COc1ccc(CNS(=O)(=O)c2cc3c4c(c2)C(C)C(=O)N4CCC3)cc1 (centres undefined)	none
Cc1ccc(OCc2cc(C(=O)NC3CCc4ccccc43)no2)cn1 (centres undefined)	none
Cc1ccc(Nc2ccc(C(=O)O)cc2N)cc1	none
Cc1cc(C)cc(Nc2ccc(C(=O)O)cc2N)c1	MEP2 TOR yeast 208.7[may fluoresce violet], CIT2 TOR yeast inconclusive
O=C(CSc1nnc(NC(=O)C2CC2)s1)NCc1ccccc1Cl	none
Cc1c(C)c2ccc(OCC(=O)Nc3ccccn3)cc2oc1=O	none
Cc1ccccc1N1CC(C(=O)Nc2ccc(S(=O)(=O)N3CCCCC3)cc2)CC1=O (centres undefined)	AGP1-GFP MLPCN inconclusive, MEP2 TOR yeast 278.8[may fluoresce violet], CIT2 TOR yeast inconclusive
O=C(Nc1ccc([N+](=O)[O-])cc1)c1ccccc1F	none
O=C(NCCCN1CCCC1=O)c1c(O)nc2sccn2c1=O	none
NS(=O)(=O)c1cccc(NC(=O)COC(=O)Cn2cc(C(F)(F)F)ccc2=O)c1	none
C#CCN(C(=O)c1ccc(OC)c(OC2CCN(C(C)C)CC2)c1)C1CCCCC1	none
CCOC(=O)C1CCN(C(=O)c2cc3c(=O)n4cccc(C)c4nc3s2)CC1	AGP1-GFP MLPCN inconclusive, MEP2 TOR yeast 200.2[may fluoresce violet], CIT2 TOR yeast inconclusive
COc1ccc2ccccc2c1/C=N/Nc1cccc(C(=O)O)c1	LAP4 TOR yeast 166.4
